In all, about 310,000 compounds went through this assay and about 14,000 (4.5%) showed an effect of 50% or more. Effects have a minus sign here. For the sample, strong results were picked, then their nearest neighbours and some compounds at random.
molecular target: human ether-à-go-go-related gene (hERG) potassium channel (human, UniProt Q12809); assay: primary screen, population patch clamp on CHO cells stably expressing hERG; higher = less effect of the substance
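Note: peak tail current of the secondary pulse compared with the same well before compound.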

Chain of human ether-à-go-go-related gene (hERG) potassium channel (Q12809 whole entry, looked up): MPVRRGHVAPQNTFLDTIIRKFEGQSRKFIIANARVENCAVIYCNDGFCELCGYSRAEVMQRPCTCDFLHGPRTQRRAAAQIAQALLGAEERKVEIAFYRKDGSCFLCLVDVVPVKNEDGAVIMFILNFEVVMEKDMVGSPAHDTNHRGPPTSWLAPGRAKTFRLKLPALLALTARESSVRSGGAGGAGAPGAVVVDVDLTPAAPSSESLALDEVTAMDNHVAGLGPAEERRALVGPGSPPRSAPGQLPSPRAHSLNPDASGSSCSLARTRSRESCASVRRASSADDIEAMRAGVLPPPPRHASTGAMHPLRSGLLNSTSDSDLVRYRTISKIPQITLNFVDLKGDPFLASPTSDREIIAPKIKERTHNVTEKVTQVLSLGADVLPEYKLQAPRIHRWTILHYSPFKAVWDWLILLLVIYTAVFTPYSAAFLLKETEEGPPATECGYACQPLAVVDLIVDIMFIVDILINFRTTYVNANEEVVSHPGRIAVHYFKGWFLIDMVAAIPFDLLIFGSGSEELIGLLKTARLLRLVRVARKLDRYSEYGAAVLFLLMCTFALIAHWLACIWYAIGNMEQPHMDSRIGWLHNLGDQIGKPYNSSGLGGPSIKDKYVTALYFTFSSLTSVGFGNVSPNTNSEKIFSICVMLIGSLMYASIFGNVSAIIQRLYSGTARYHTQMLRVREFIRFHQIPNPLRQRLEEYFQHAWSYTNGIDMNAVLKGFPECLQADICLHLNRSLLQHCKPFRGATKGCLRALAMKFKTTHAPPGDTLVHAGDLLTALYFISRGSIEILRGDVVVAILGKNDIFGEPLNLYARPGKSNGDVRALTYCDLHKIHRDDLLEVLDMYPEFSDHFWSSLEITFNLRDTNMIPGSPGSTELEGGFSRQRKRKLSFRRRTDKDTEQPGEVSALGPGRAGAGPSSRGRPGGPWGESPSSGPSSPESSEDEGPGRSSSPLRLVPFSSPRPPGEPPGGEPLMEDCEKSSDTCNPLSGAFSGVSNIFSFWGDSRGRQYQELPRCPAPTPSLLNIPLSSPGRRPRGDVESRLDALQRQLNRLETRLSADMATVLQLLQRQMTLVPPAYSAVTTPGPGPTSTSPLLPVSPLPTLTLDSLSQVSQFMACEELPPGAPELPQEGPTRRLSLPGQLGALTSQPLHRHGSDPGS

Structure (SMILES)	hERG current change (%, negative = inhibition) at 10uM [%]
CC(C)C(c1nnnn1Cc1cccs1)N1CCN(c2ccccc2)CC1 (centres unmarked)	20
O=C(CN(Cc1ccccc1)S(=O)(=O)c1ccc(F)cc1)NCc1ccccn1	-10.6
CCOC(=O)C1CCN(C(=O)c2cc(S(=O)(=O)N3CCOCC3)c(Cl)cc2Cl)CC1	-50.1
CCCn1ccnc1SC(C)C(=O)Nc1c(C)n(C)n(-c2ccccc2)c1=O (centres unmarked)	16.9
C/C(=N\NC(=O)c1cccc(S(=O)(=O)N2CCCC2)c1)c1ccncc1	-1.9
CCC(=O)c1ccc(N2CCN(C(=O)Cc3ccccc3)CC2)c(F)c1	-36.5
COc1cccc(C(=O)C2CCCN(Cc3cccc(OCCO)c3)C2)c1 (centres unmarked)	-48.7
C/C(=N\NC(=O)c1ccc(Br)cc1)c1cccnc1	5.22
CSc1ccc(/C=N/NC(=O)CN2CCN(Cc3ccccc3)CC2)cc1	-74.6
O=C(c1ccco1)c1cn(Cc2ccc(Cl)cc2)c2ccccc12	15.9
COc1nnc(-c2ccc(C)c(S(=O)(=O)NC(C)C)c2)c2ccccc12	-52.8
COc1cccc(OC)c1C(=O)N1CCN(Cc2ccccc2C)CC1	-0.823
CC1CCN(c2ccc3nnc(CCC(=O)Nc4cc(F)ccc4F)n3n2)CC1	-37.5
COc1ccc(C(CNC(=O)c2ccc(-c3ccccc3Cl)o2)N2CCOCC2)cc1 (centres unmarked)	-23.7
Cn1nc(-c2ccc(Cl)cc2)c2cc(C(=O)NCCCN3CCOCC3)sc21	-13.1
O=C(c1cccs1)N1CCN(Cc2ccc3c(c2)OCO3)CC1	-15.7
O=C(NCC1CCCO1)c1cccc(Oc2ccc([N+](=O)[O-])cc2)c1 (centres unmarked)	-73.7
NC(=O)c1ccc(NC(=O)CSc2nnc(-c3cccnc3)n2Cc2ccco2)cc1	6.87
O=C(NC1CCCCC1)c1ccc(CNc2ccccc2)o1	-9.19
COc1ccc(/C=C/C(=O)NC(=S)NN2CCCCC2c2cccnc2)cc1OC (centres unmarked)	3.25
O=C1CN(C(=S)NC(=O)c2ccccc2[N+](=O)[O-])CCN1	16.9
CCCCc1n(CC(=O)c2ccc(Cl)cc2)c2ccccc2[n+]1C.[Br-]	8.02
Cc1cc(OCC(=O)N2CCN(c3ccc(F)cc3)CC2)c2c(C)cc(=O)oc2c1	10.7

Structure (SMILES)	hERG current change (%, negative = inhibition) at 10uM [%]
COc1ccc(CCN(C)CC(O)COC(c2ccc(F)cc2)c2ccc(F)cc2)cc1OC (centres unmarked)	-79.2
COCCNC(=O)C1CCC(CNS(=O)(=O)c2c(C)cc(C)cc2C)CC1 (centres unmarked)	7.72
CCOc1ccc(/C=N/NC(=O)CN2CCSCC2)cc1	1.7
CCCNNC(=O)C(O)(c1cccc(C)c1)c1cccc(C)c1	-2.43
CCOc1ccc(CN2CCN(Cc3cn(CC)nc3C)CC2CCO)cc1 (centres unmarked)	-62
O=C(CN1CCN(Cc2ccccc2)CC1)Nc1ccc(F)c(F)c1.O=C(O)C(=O)O	-57.1
O=c1cc(CN2CCN(C/C=C/c3ccccc3)CC2)c2cc(O)ccc2o1	-77.5
O=C1C2C3C=CC(C3)C2C(=O)N1/N=C/c1cn(Cc2ccc(F)cc2)c2ccccc12 (centres unmarked)	5.84
CC(C)C1Oc2ccccc2N(CC(=O)N(Cc2ccccn2)C2CC2)C1=O (centres unmarked)	-13.6
OCC1(CCOc2ccccc2)CCN(Cc2ccncc2)CC1	-41.5
CC(C)(C)OC(=O)N1C[C@H](O)C[C@H]1C(=O)OCC(=O)c1ccc([N+](=O)[O-])cc1	-63.4
CN1CCN(C(=O)c2cc3nc(-c4ccccc4)cc(-c4ccccc4)n3n2)CC1	-38.3
O=C(c1ccc(N2CCN(S(=O)(=O)c3ccccc3)CC2)c([N+](=O)[O-])c1)N1CCOCC1	-35.1
CCOCCn1c(CN(Cc2ccccc2)Cc2ccccc2)nc2c1c(=O)n(C)c(=O)n2C	-45.6
CCOC(=O)c1c(NC(=O)CSc2nccn2C)sc(C(=O)NC)c1C	-11.5
O=C(NCCN1CCOCC1)/C(=C\c1ccccc1Cl)NC(=O)c1ccccc1	-16.2
CCOC(=O)c1sc(N(Cc2ccccc2)C(=O)CCl)nc1C	-6.21
CCN(Cc1nc2cc(Cl)ccc2c(=O)[nH]1)C(=O)c1cccc(OCc2c(C)noc2C)c1	-57.4
Cc1ccc(-n2nnnc2SCC(=O)c2c(N)n(C3CC3)c(=O)[nH]c2=O)cc1C	-10.6
CCOC(=O)CSc1nnc(-c2ccco2)n1-c1ccccc1	-27.6
O=C(CSc1ccc(Cl)cc1)N1CCN(c2ccc([N+](=O)[O-])cc2Cl)CC1	-59.2
CCOc1ccccc1NC(=O)CN1CCC(NC(=O)c2ccccc2C)CC1	-59.4
CCN(C(=O)COC(=O)CCS(=O)(=O)c1ccc(C)cc1)C1CCS(=O)(=O)C1 (centres unmarked)	12.9

Structure (SMILES)	hERG current change (%, negative = inhibition) at 10uM [%]
CCCC(=O)Nc1ccc(C(=O)COC(=O)C2CC2C)cc1 (centres unmarked)	5.46
COC(=O)c1ccccc1NC(=O)c1ccc(Cn2cc(Cl)cn2)o1	4.21
CC(C)c1cc(CNC(=O)c2ccc(OC3CCN(Cc4ccccn4)CC3)cc2)on1	-16.1
O=C(CN1C(=O)CC(c2ccco2)Sc2ccccc21)Nc1ccc2c(c1)OCCO2 (centres unmarked)	-6.73
O=C(NC(=S)Nc1ccccc1Br)c1ccc2c(c1)OCO2	-56.4
Cn1c(Cc2csc(N)n2)nnc1SCC(=O)NCc1ccccc1	1.12
CC(=O)N1CCC2(CC1)C(C#N)=C(N)OC1=C2C(=O)CC(C)(C)C1	8.09
O=C(NC(Cc1c[nH]c2ccccc12)c1nnc2n1CCCCC2)c1ccccc1 (centres unmarked)	18.7
CCN(Cc1cnn(C)c1)Cc1nc(C(c2ccccc2)c2ccccc2)no1	-18.2
CCCCCCCSc1nnc(-c2ccccc2N)c(=O)[nH]1	6.86
COc1ccc(/C=C/CN2CCCC(CCC(=O)NCc3ccc(F)c(F)c3)C2)cc1 (centres unmarked)	-72.8
C=CCc1c(C)nc(SC(C)C)[nH]c1=O	-2.85
COc1cc2c(cc1OC)-c1cc(Nc3ccccc3)nc(=O)n1CC2	-64.1
COc1ccc(/C=C/C(=O)NC(=S)N2C[C@H]3C[C@H](C2)c2cccc(=O)n2C3)cc1	-18.2
Cn1c(=O)c2c(nc(CN3CCN(Cc4ccccc4)CC3)n2CCN2CCOCC2)n(C)c1=O	-17.6
OC(c1ccc(Cl)cc1)C(O)c1nc2ccccc2[nH]1 (centres unmarked)	-2.47
O=C(Nc1cccnc1)C1CCCN(c2ncnc3c2nc2n3CCCCC2)C1 (centres unmarked)	-36
COCCSc1ccccc1C(=O)Nc1ccccc1C(C)C	3.89
CCN1CCc2c(C#N)c(N3CCOCC3)nc(NCCO)c2C1	11.8
O=C(NCCOc1ccccc1Cl)c1ncn[nH]1	-2.83
COc1ccc(NC(C)=O)cc1NC(=O)CSc1nnc(-c2ccccn2)n1C	-7.69
Cc1cccc(C)c1NC(=O)CN(C)C(=O)c1cc([N+](=O)[O-])ccc1N1CCOCC1	24.1
CCOc1ccc(S(=O)(=O)Nc2ccccn2)c2ccccc12	10.7

Structure (SMILES)	hERG current change (%, negative = inhibition) at 10uM [%]
O=C(NCc1cccnc1)c1cccs1	11.7
O=C(c1cc2ccccc2[nH]1)N(Cc1cccnc1)CC1CCCN(C2CCCCC2)C1 (centres unmarked)	-73.7
CCN(CC)CCOC(=O)c1ccc(NC(=O)/C=C/c2cccs2)cc1.Cl	-76.3
Cc1cccc(COc2ncnc3nc[nH]c23)c1	-6.73
Cc1nn(CC(=O)N2CCN(S(=O)(=O)c3ccccc3)CC2)c(C)c1[N+](=O)[O-]	-10
CCc1ccc(/C=C2/Sc3ccccc3N(CC(=O)NCCCN3CCOCC3)C2=O)cc1	-41.3
CCC(Sc1nc2n[nH]c(C)c2c(=N)n1-c1cc(Cl)ccc1C)C(=O)N1CCOCC1 (centres unmarked)	-0.58
O=C(CCC1CCCN(Cc2ccc3c(c2)OCCO3)C1)NCc1ccccc1F (centres unmarked)	-24.2
CCOC(=O)c1c(-c2ccccc2)csc1NC(=O)CSc1ccccc1	-4.13
Cc1ccc(OCC(O)CN2CCOCC2)cc1C.Cl (centres unmarked)	17.7
Cc1ccc(S(=O)(=O)Nn2c(C)ccc2C)cc1	15.3
Cc1cccc(C(=O)Nc2ccc(C(=O)/C=C/c3cccs3)cc2)c1	7.48
CCN1/C(=C/c2ccc3ccccc3[n+]2CCCS(=O)(=O)[O-])C=Cc2cc(C)ccc21	24.2
CC(CN1CCCCC1)c1ccccc1.O=C(O)C(=O)O (centres unmarked)	13.1
CC(C)(C)c1ccccc1OCC(O)CN1CCN(c2ccccn2)CC1.Cl (centres unmarked)	-48.8
CCCCN(C(=O)c1ccc2c(c1)S(=O)(=O)N=C1CCCCCN12)c1c(N)n(CCCC)c(=O)[nH]c1=O	8.23
COc1ccc(-c2cc3c(=O)n(CC(=O)NCCCc4ccccc4)ncn3n2)cc1	7.35
O=C(Nc1ccnn1C1CCN(CCCc2ccccc2)CC1)c1ccccc1	-80.8
COc1ccc(S(=O)(=O)N2CCCOC2CNC(=O)C(=O)NCCc2ccco2)cc1 (centres unmarked)	4.42
O=C(c1ccc(Cl)c(S(=O)(=O)N2CCCC2)c1)N1CCN(c2ccccc2)CC1	-8.69
